Values joined by “and” are separate entries in the source; they are usually repeats but may differ in a detail not shown here. Equal values may be shown once. Inconclusive results are not listed. Active and inactive are the calls of the source. Unless noted, the call rests on the fitted dose curve; in most records, active means well fitted curve in the direction sought with a large enough effect; inconclusive means small, poorly fitted or top-dose-only effect, or another doubt; inactive means no such curve, though single readings can be large; an effect the other way counts as inactive or inconclusive.

These results are taken from PubChem BioAssay (NCATS).

Assay [1] is described as follows: qHTS for Inhibitors of the Functional Ribonucleoprotein Complex (vRNP) of Lassa (LASV) Arenavirus: LASV Primary Screen - GLuc reporter signal (AID 1347082; calls by dose curve; tested in HEK293 reporter line; further: nearly all actives have a fitted effect of over 60% in size; further: potency means the concentration at half of the fitted maximal effect).
Assay [2] in a line: qHTS for Inhibitors of the Functional Ribonucleoprotein Complex (vRNP) of Lassa (LASV) Arenavirus: Viability assay - alamar blue signal for LASV Primary Screen (AID 1347083; calls by dose curve; tested in HEK293 reporter line; further: nearly all actives have a fitted effect of over 80% in size; further: potency means the concentration at half of the fitted maximal effect).
In assay [3] the target is Parathyroid hormone/parathyroid hormone-related peptide receptor (Homo sapiens) (UniProt Q03431). Put plainly: qHTS for PTHR1 Agonists: Optimization Screen against the NCGC LOPAC library (AID 1347079).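 Further: GloSensor cAMP luminescence in HEK-293 GP2 cells expressing human PTHR1 with IBMX.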 Put shortly:
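Agonist readout: GloSensor cAMP luminescence, read after 15 min at room temperature. HEK-293-derived GP2 line carries PTHR1; compounds tested as a titration for 1 hr at 37C in presence of IBMX. M-PTH (1-15) served as control.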

The target in assay [4] is Nucleoprotein (Lymphocytic choriomeningitis virus (strain Armstrong)) (UniProt P09992). Put plainly: qHTS for Inhibitors of the Functional Ribonucleoprotein Complex (vRNP) of Lymphocytic Choriomeningitis Arenaviruses (LCMV): LCMV Primary Screen - GLuc reporter signal (AID 1347086; calls by dose curve; further: series mostly up to about 57 µM; nearly all actives have a fitted effect of over 70% in size).
Assay [5] can be described thus: qHTS of pediatric cancer cell lines to identify multiple opportunities for drug repurposing: Primary screen for TC32 cells (AID 1347089). Further: nearly all actives have a fitted effect of over 60% in size. Further: potency means the concentration at half of the fitted maximal effect. Put shortly:
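Luminescent CellTiter-Glo read-out of metabolically active TC32 cells after 48 h compound exposure. Primary: MIPE 11-point, 0.78 nM–46 µM; NPC 8-point, 0.59 nM–46 µM. Confirmatory: 11-point dilutions.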

Assay [6] is described as follows: qHTS of pediatric cancer cell lines to identify multiple opportunities for drug repurposing: Primary screen for DAOY cells (AID 1347090). Further: nearly all actives have a fitted effect of over 55% in size. Further: potency means the concentration at half of the fitted maximal effect. Summed up:
(§1)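 Cell viability, CellTiter-Glo luminescence; 500-1,000 cells/well, 8- or 11-point titration, 48 h compound exposure at 37 degrees C, 5% CO2. Controls: DMSO neutral, bortezomib 2.3 µM final as positive.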

A short description of assay [7]: qHTS of pediatric cancer cell lines to identify multiple opportunities for drug repurposing: Primary screen for SJ-GBM2 cells (AID 1347091). Further: potency means the concentration at half of the fitted maximal effect. Put shortly: as §1
Assay [8] in a line: qHTS of pediatric cancer cell lines to identify multiple opportunities for drug repurposing: Primary screen for A673 cells (AID 1347092). Further: nearly all actives have a fitted effect of over 45% in size. Further: potency means the concentration at half of the fitted maximal effect. Put shortly:
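A673 cells (500-1,000 cells/well in growth media) were pre-incubated 5 h at 37 degrees C, then exposed to compounds for 48 h. Viability was read as CellTiter-Glo luminescence; concentration-response curves came directly from the primary screen.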

Assay [9] is described as follows: qHTS of pediatric cancer cell lines to identify multiple opportunities for drug repurposing: Primary screen for SK-N-MC cells (AID 1347093). Further: potency means the concentration at half of the fitted maximal effect. Summed up:
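Metabolically active cells were quantified by ATP-dependent luminescence (CellTiter-Glo, 15 min at room temperature) following 48 h treatment. Cells had been plated at 500-1,000 per well and settled for 5 h beforehand.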

Assay [10] can be described thus: qHTS of pediatric cancer cell lines to identify multiple opportunities for drug repurposing: Primary screen for BT-37 cells (AID 1347094). Further: potency means the concentration at half of the fitted maximal effect. Put shortly: (§2)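 Quantitative HTS format: each compound titrated (MIPE 11 points from 0.78 nM, NPC 8 points from 0.59 nM) onto cells plated 5 hours earlier. After 48 h at 37 degrees C, CellTiter-Glo luminescence was recorded.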

Assay [11] can be described thus: qHTS of pediatric cancer cell lines to identify multiple opportunities for drug repurposing: Primary screen for NB-EBc1 cells (AID 1347095). Further: potency means the concentration at half of the fitted maximal effect. Summed up:
as §2

Assay [12] in a line: qHTS of pediatric cancer cell lines to identify multiple opportunities for drug repurposing: Primary screen for Saos-2 cells (AID 1347097). Further: potency means the concentration at half of the fitted maximal effect; nearly all actives have a fitted effect of over 40% in size. Summed up:
as §2

The nature of assay [13]: qHTS of pediatric cancer cell lines to identify multiple opportunities for drug repurposing: Primary screen for SK-N-SH cells (AID 1347098). Further: nearly all actives have a fitted effect of over 65% in size. Further: potency means the concentration at half of the fitted maximal effect. Put shortly: (§3)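 Cells (500-1,000/well) rested 5 h, then received compounds for 48 h; metabolically active cells were measured by CellTiter-Glo luminescence. Final concentrations spanned up to 46 µM (MIPE, 11-point) or 0.59 nM-46 µM (NPC, 8-point) in primary screens, 11-point in follow-ups.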

Assay [14] can be described thus: qHTS of pediatric cancer cell lines to identify multiple opportunities for drug repurposing: Primary screen for NB1643 cells (AID 1347099). Further: nearly all actives have a fitted effect of over 50% in size. Further: potency means the concentration at half of the fitted maximal effect. Summed up:
as §2

Assay [15] can be described thus: qHTS of pediatric cancer cell lines to identify multiple opportunities for drug repurposing: Primary screen for LAN-5 cells (AID 1347100). Further: potency means the concentration at half of the fitted maximal effect. Summed up: as §3
Assay [16] is described as follows: qHTS of pediatric cancer cell lines to identify multiple opportunities for drug repurposing: Primary screen for BT-12 cells (AID 1347101). Further: nearly all actives have a fitted effect of over 25% in size. Further: potency means the concentration at half of the fitted maximal effect. Put shortly:
as §3

Assay [17] can be described thus: qHTS of pediatric cancer cell lines to identify multiple opportunities for drug repurposing: Primary screen for Rh18 cells (AID 1347102). Further: nearly all actives have a fitted effect of over 65% in size. Further: potency means the concentration at half of the fitted maximal effect. Put shortly: as §3
Assay [18] can be described thus: qHTS of pediatric cancer cell lines to identify multiple opportunities for drug repurposing: Primary screen for OHS-50 cells (AID 1347103). Further: nearly all actives have a fitted effect of over 40% in size. Further: potency means the concentration at half of the fitted maximal effect. Summed up:
as §3

A short description of assay [19]: qHTS of pediatric cancer cell lines to identify multiple opportunities for drug repurposing: Primary screen for U-2 OS cells (AID 1347096). Further: nearly all actives have a fitted effect of over 50% in size. Put shortly:
as §3

Assay [20] can be described thus: qHTS for Inhibitors of the Functional Ribonucleoprotein Complex (vRNP) of Lymphocytic Choriomeningitis Arenaviruses (LCMV): Viability assay - alamar blue signal for LCMV Primary Screen (AID 1347085; calls by dose curve; tested in HEK293 reporter line; further: nearly all actives have a fitted effect of over 80% in size; further: potency means the concentration at half of the fitted maximal effect).

Chain of Parathyroid hormone/parathyroid hormone-related peptide receptor (Homo sapiens) (Q03431 whole entry, looked up): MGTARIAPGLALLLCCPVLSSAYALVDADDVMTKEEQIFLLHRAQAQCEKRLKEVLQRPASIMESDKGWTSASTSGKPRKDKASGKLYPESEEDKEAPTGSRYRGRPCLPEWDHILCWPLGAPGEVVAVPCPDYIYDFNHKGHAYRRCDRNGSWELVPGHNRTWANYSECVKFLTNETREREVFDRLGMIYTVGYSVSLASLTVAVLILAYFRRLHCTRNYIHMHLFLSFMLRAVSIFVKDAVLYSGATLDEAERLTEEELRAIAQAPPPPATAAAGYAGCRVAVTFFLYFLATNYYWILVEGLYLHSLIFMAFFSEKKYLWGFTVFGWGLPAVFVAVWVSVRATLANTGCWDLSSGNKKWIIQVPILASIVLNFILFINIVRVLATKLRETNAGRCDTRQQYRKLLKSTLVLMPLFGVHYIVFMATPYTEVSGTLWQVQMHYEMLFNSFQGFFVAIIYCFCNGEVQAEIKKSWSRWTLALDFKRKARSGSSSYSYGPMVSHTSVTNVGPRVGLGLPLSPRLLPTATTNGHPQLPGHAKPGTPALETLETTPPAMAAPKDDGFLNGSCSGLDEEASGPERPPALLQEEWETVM
Chain of Nucleoprotein (Lymphocytic choriomeningitis virus (strain Armstrong)) (P09992 whole entry, looked up): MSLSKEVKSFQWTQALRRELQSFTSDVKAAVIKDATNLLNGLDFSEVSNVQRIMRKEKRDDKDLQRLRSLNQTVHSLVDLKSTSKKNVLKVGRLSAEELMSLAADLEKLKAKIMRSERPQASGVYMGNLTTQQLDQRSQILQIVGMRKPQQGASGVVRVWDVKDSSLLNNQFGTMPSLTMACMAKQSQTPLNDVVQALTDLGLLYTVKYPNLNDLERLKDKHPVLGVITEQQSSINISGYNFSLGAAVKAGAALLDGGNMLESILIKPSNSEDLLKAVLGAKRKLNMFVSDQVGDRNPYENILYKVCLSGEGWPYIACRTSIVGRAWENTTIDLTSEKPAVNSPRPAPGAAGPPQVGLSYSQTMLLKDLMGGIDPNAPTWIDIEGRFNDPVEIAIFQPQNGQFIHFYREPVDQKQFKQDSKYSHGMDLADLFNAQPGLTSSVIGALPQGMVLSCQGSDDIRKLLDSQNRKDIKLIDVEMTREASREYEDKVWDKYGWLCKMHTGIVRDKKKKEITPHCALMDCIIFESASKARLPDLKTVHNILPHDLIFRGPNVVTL

For `Cc1cccc(-c2[nH]c(C(C)(C)C)nc2-c2ccc3nccnc3c2)n1`, the Potency in assay [1] is 9.68 µM (active).

For the compound `CC(=O)c1c(C)c2cnc(Nc3ccc(N4CCNCC4)cn3)nc2n(C2CCCC2)c1=O`, in assay [1], the Potency result is “inactive”. For the same compound, the Potency in assay [2] was 30.6 µM (active).

Consider `CC[C@@]1(O)C(=O)OCc2c1cc1n(c2=O)Cc2cc3ccccc3nc2-1`, for which the compound was called inactive in [3]. The Potency entry in assay [1] and in assay [4] was “inactive” each time. Further, the Potency in assay [2] is 193 nM (active) and 199 nM (active); in assay [5] it was 0.0262 µM (active); in assay [6], 0.0469 µM (active); in assay [7], 0.0105 µM (active); in assay [8], 0.0235 µM (active); in assay [9], 0.0074 µM (active). For the same compound, the Potency in assay [10] is 0.0137 µM (active); in [11], 0.0083 µM (active); in assay [12], 0.0469 µM (active); in [13] it was 0.121 µM (active); in [14], 0.0469 µM (active); in assay [15] it was 0.0093 µM (active). The Potency in assay [16] was 0.273 µM (active); in assay [17], 0.296 µM (active); in assay [18], 0.0193 µM (active).

In the case of `Cc1cc([C@@H](C)Nc2ccccc2C(=O)O)c2nc(N3CCOCC3)cc(=O)n2c1`, the Potency in assay [1] was 39.5 µM (active); in assay [2] it was 5.59 µM (active).

`CN(C)CCCN=c1c2ccccc2n(C)c2[nH]c(=O)n(C)c(=O)c12`: the Potency entry in assay [1] was “inactive”. Moreover, the Potency in [2] was 19.3 µM (active).

`CC(C)C(=O)Nc1ncc(-c2cc(C(F)F)nn2-c2c(Cl)cccc2Cl)s1`: in [1], the Potency result is “inactive”.

With `Cc1ccc(NC(=O)c2cccc(C(C)(C)C#N)c2)cc1Nc1ccc2ncn(C)c(=O)c2c1`, in [1], the Potency result is “inactive”. Moreover, the Potency in assay [2] was 17.2 µM (active).

As to `CCN(CC)CCCCNc1ncc2cc(-c3cc(OC)cc(OC)c3)c(NC(=O)NC(C)(C)C)nc2n1`, the Potency entry in assay [1] is “inactive”. Moreover, the Potency in [2] was 19.3 µM (active).

Regarding `Cc1c(C(=O)c2cccc3ccccc23)c2cccc3c2n1[C@H](CN1CCOCC1)CO3`, in assay [3], the result was inactive. Further, the Potency result in assay [5] and in assay [19] was “inactive” throughout. Moreover, the Potency was 23.5 µM (active) in assay [6]; 14.8 µM (active) in [7]; 23.5 µM (active) in assay [8]; 10.5 µM (active) in assay [9]; 20.9 µM (active) in assay [11]; 11.8 µM (active) in assay [14]. In addition, the Potency in assay [16] was 27.3 µM (active); in assay [17] it was 20.9 µM (active); in assay [18], 13.7 µM (active).

`COc1ccc2c(c[n+](C)c3c4cc5c(cc4ccc23)OCO5)c1OC`: the call in [3] was inactive. Besides, the Potency entry in [4] was “inactive”. Further, the Potency in assay [6] is 23.5 µM (active); in assay [7], 11.8 µM (active); in [8], 3.72 µM (active); in assay [9], 5.9 µM (active); in [10], 17.2 µM (active); in assay [11] it was 5.26 µM (active). The Potency in assay [12] is 9.35 µM (active); in assay [13], 12.1 µM (active); in assay [14], 7.43 µM (active); in [15], 8.33 µM (active); in assay [16] it was 24.3 µM (active); in [17], 8.33 µM (active). In assay [18], the Potency was 8.63 µM (active).

Take `COC(=O)c1c(Cl)c(Cl)c(C(=O)OC)c(Cl)c1Cl`: the Potency result in assay [1] and in assay [2] was “inactive” in each case.

Regarding `NC1CC1c1ccccc1` (centres undefined), the call in assay [3] was inactive. The Potency entry in [1], in [2], in [20], in [4], in assay [5] and in assay [6] was “inactive” throughout. The Potency result in assay [7], in assay [8], in assay [9], in [10], in assay [11] and in assay [19] was “inactive” each time. Moreover, the Potency result in [13], in assay [14], in assay [15], in [16], in assay [17] and in assay [18] was “inactive” throughout.

Turning to `C[C@@H]1CN(CC(=O)Nc2ccc3c(c2)Cc2cccc(-c4cc(=O)cc(N5CCOCC5)o4)c2S3)C[C@H](C)O1`, the Potency result in assay [1] was “inactive”.

For the compound `Oc1ccc2c3c1O[C@H]1c4[nH]c5c(c4C[C@@]4(O)[C@@H](C2)N(CC2CC2)CC[C@]314)C[C@@]1(O)[C@H]2Cc3ccc(O)c4c3[C@@]1(CCN2CC1CC1)[C@H]5O4`, in [3], the result was inactive. The Potency result in assay [1], in assay [2], in [20], in [4], in [5] and in assay [6] was “inactive” each time. The Potency entry in assay [7], in assay [8], in [9], in assay [10], in [11] and in assay [19] was “inactive” each time. The Potency result in assay [13], in assay [14], in assay [15], in assay [16], in [17] and in [18] was “inactive” in each case.

Regarding `CCOc1ccc(Nc2nc(-c3c(C)nc4ccccn34)cs2)cc1`, in [1], the Potency result was “inactive”. Besides, in [2], the Potency was 0.0049 µM (active).

As to `[Cl][In]([Cl])[Cl]`, the Potency result in [1] is “inactive”.

As for `COc1ccc(-c2ccc3c(N4CCOCC4)nc(N4C[C@@H](C)O[C@@H](C)C4)nc3n2)cc1CO`, the Potency in [1] is 0.344 µM (active); in assay [2], 0.243 µM (active); in assay [20], 1.09 µM (active).

As for `O=C(O)[C@@H]1CCN1`, the compound was called inactive in [3]. For the same compound, the Potency result in assay [1], in assay [2], in assay [20] and in [4] was “inactive” each time.

With `O=C(N[C@H]1CN2CCC1CC2)c1ccc(Cl)cc1`, the compound was called inactive in assay [3]. For the same compound, the Potency result in assay [1], in [20], in [4], in assay [5], in [7] and in assay [11] was “inactive” throughout. Also, the Potency entry in assay [19], in assay [15] and in [16] was “inactive” in each case. The Potency is 18.7 µM (active) in [6]; 5.9 µM (active) in assay [8]; 1.66 µM (active) in assay [9]; 6.81 µM (active) in [13]; 2.64 µM (active) in [14].
